Source: PubChem (several laboratories)
Most compounds without a hit are left out; they make up all but 4.1% or so of the library.
CSC inhib = cancer stem cell viability inhibitors, primary screen, luminescence; cancer stem cell-like cells viability; inhibition, % at 7.5 µM; actives 1.1% (n = 300,000); AID 2717, 2010; in the data active = inhibition above about 75%; inconclusive = no clear call, values can overlap the other calls; tested in HMLE shEcad cells
A1 inh = caspase 3/7 activation in MEF A1-2A-BIM cells, primary screen, A1 inhibitor project, cell-based, luminescence, HTS | Caspase-Glo 3/7 luminescence, 3 h; percent of clofoctol response, vehicle zero | caspase activation, % (test concentration not listed) | actives 0.066% (n = 330,000) | AID 2462, 2010;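 active = over half of replicate activation scores above 10%, or exactly half above 10 with the replicate mean above 10; inconclusive = replicate mean below 10 yet half the replicates above 10; inactive = over half of replicates below 10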
Beta apoptosis = inhibitors of cytokine-induced beta cell apoptosis, primary screen, luminescence; INS-1E cytokine-induced death, ATP luminescence, 48 h; percent of positive-control rescue, neutral wells zero; protection from apoptosis, % (no concentration beside the values); actives 0.8% (n = 300,000);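 active = Every replicate reaches about 75%, or at least half do and their mean reaches it too, limit read from the data; inconclusive = At least half of replicates reach the limit but their mean does not; inactive = Under half of replicates reach the limit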;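 note: 0% = cytokine-treated negative control wells and 100% = positive control rescue; higher means more ATP so stronger rescue from cytokine killing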
Mdm2-MdmX inh = inhibitors of human Mdm2-MdmX association, primary screen, cell-based, luminescence, split luciferase, SaOS-2, uHTS | SaOS-2 split-luciferase Mdm2/MdmX complementation | inhibition, % at 8 µM | actives 3% (n = 330,000) | AID 485346, 2010;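 active = inhibition of at least 50% at 8 µM in the primary screen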
Target sequence (O15151 whole entry, looked up): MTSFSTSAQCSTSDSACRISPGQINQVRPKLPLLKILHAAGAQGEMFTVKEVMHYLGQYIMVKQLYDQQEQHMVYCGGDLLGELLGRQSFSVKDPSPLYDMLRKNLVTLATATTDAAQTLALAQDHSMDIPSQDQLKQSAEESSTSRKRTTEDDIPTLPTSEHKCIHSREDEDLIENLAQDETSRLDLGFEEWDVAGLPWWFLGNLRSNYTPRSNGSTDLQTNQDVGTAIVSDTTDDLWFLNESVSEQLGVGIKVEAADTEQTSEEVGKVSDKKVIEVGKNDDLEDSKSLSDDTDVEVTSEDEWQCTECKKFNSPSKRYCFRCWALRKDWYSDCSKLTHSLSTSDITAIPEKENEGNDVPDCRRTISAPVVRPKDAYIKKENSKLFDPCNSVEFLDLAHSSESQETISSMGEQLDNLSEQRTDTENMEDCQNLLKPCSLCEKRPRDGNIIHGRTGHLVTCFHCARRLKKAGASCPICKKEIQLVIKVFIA
Target sequence (Q00987 whole entry, looked up): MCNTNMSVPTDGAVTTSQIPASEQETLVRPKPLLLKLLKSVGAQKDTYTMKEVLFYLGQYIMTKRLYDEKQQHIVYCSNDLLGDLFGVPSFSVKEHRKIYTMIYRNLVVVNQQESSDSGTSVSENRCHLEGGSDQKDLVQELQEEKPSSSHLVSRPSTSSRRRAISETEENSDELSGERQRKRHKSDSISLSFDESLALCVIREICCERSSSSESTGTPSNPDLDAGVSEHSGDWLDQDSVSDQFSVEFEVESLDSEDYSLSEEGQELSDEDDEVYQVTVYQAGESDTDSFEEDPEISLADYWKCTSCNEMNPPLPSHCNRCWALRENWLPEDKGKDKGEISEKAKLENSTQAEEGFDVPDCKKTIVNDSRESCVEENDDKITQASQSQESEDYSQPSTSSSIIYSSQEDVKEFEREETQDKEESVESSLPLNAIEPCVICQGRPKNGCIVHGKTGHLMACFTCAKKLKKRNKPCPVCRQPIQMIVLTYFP
aSyn UTR inh = MLPCN primary screen, SNCA 5' untranslated region; alpha-synuclein 5'UTR reporter, inhibitor activity; inhibition, % (tested at 7.5 µM); actives 0.82% (n = 300,000); in the data active = inhibition above about 60%; inconclusive = no clear call, values can overlap the other calls;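 note: H4 neuroglioblastoma cells stably carrying SNCA 5'UTR luciferase fusion; 0% = DMSO wells and 100% = positive control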
Mdm2-MdmX conf = Mdm2-MdmX complex disruptors, retested hits, confirmation, luminescence, single concentration; shares compounds with Mdm2-MdmX inh; Mdm2-MdmX binding, luminescent assay; inhibition, % at 8 µM; actives 55% (n = 10,000); AID 489028, 2010; in the data active = inhibition above about 40%
FLuc counter = full-length luciferase signal inhibition, confirmation, counter-screen for Mdm2/MdmX interaction inhibitor project, cell-based, single concentration, SaOS-2. shares compounds with Mdm2-MdmX inh. SaOS-2 full-length luciferase counterscreen, luminescence. inhibition, % at 8 µM. actives 77% (n = 6,200). AID 504607, 2011;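 active = mean inhibition at 8 µM reaching about 37%, which flags the compound as non-specific, limit read from the data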;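 note: p53-null SaOS-2 cells with luciferase driven by a doxycycline-inducible promoter; compound on cells about two nights before reading with doxycycline added after day one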
Numbers without * were called inactive.

How did COc1cc(OC)cc(-c2sc3ccc(OC)cc3c2C#CC2(N)CCCCC2)c1 do in these assays?
CSC inhib: 104*; A1 inh: 1; Beta apoptosis: 7; Mdm2-MdmX inh: 96*; Mdm2-MdmX conf: 25

What do the screens show for `CC(=O)c1cccc(NC(=O)Nc2ccc3c(c2)N(C)C(=O)CS3)c1`?
CSC inhib: -4; A1 inh: 1; Beta apoptosis: 0; Mdm2-MdmX inh: 51*; aSyn UTR inh: 17; Mdm2-MdmX conf: 20

How did CCOc1ccc(NC(=O)CN(C)C(=O)C2CCN(C(=O)c3ccc(Cl)cc3)CC2)cc1OCC do in these assays?
A1 inh: 1; Beta apoptosis: -5; Mdm2-MdmX inh: 22

What do the screens show for `CN1C(C(=O)N2CCc3ccccc3C2)=CC(c2ccc(F)cc2)=NS1(=O)=O`?
CSC inhib: -1; A1 inh: 0; Beta apoptosis: -3; Mdm2-MdmX inh: 0; aSyn UTR inh: 18

What do the screens show for `CCOc1cc(/C=N/NC(=O)Cn2nc([N+](=O)[O-])cc2C)ccc1OCc1ccc(F)cc1`?
CSC inhib: -13; A1 inh: -1; Beta apoptosis: 7; Mdm2-MdmX inh: 17; aSyn UTR inh: 18

What do the screens show for `Cc1cc(N)c2cc(NC(=O)/C=C/c3ccccc3Cl)ccc2n1`?
CSC inhib: 141*; A1 inh: -1; Beta apoptosis: 109*; Mdm2-MdmX inh: 100*; aSyn UTR inh: 107*; Mdm2-MdmX conf: 100*; FLuc counter: 51*

How did C[C@@H]1CN([C@H](C)CO)C(=O)c2cc(NC(=O)Nc3ccc(C(F)(F)F)cc3)ccc2O[C@H]1CN(C)S(=O)(=O)c1ccc(Cl)cc1 do in these assays?
CSC inhib: 78*; A1 inh: 0; Beta apoptosis: -7; Mdm2-MdmX inh: 85*; Mdm2-MdmX conf: 16

Results for CCN(CCCNC(=O)COc1cc(=O)n(CC)c2ccccc12)c1ccccc1 ?
CSC inhib: -11; A1 inh: 1; Beta apoptosis: -3; Mdm2-MdmX inh: 61*; aSyn UTR inh: 5; Mdm2-MdmX conf: 28

How did O=C(Nc1ccccn1)C1CCN(C(=O)Nc2ccccc2)CC1 do in these assays?
CSC inhib: -10; A1 inh: 0; Beta apoptosis: -1; Mdm2-MdmX inh: 15; aSyn UTR inh: 15

How did O=C(CN1CCCCCC1)Nc1ccccc1C(=O)Nc1ccccc1 do in these assays?
CSC inhib: -15; A1 inh: 0; Beta apoptosis: 9; Mdm2-MdmX inh: -3; aSyn UTR inh: 14

How did CCOC(=O)C(C)Oc1cccc2c(=O)n(CC(=O)NCc3ccc(F)cc3)ccc12 (stereo not drawn) do in these assays?
CSC inhib: 45; A1 inh: 1; Beta apoptosis: 19; Mdm2-MdmX inh: 69*; aSyn UTR inh: 68*; Mdm2-MdmX conf: 61*; FLuc counter: 88*

What do the screens show for `Nc1nonc1-n1nnc(C(=O)N/N=C/c2ccc(OCc3ccccc3)cc2)c1COc1ccc(F)cc1`?
CSC inhib: 26; A1 inh: 0; Beta apoptosis: 10; Mdm2-MdmX inh: 61*; aSyn UTR inh: -96; Mdm2-MdmX conf: 40*; FLuc counter: 105*

Results for CCN1C(=O)[C@H]2[C@@H](c3ccc(-c4ccc(Cl)c(Cl)c4)c(OC)c3)N[C@@](C)(C(=O)OC)[C@H]2C1=O ?
CSC inhib: 22; A1 inh: 0; Beta apoptosis: -2; Mdm2-MdmX inh: 57*; aSyn UTR inh: -4; Mdm2-MdmX conf: 45*; FLuc counter: 71*

What do the screens show for `COc1ccc(/C=N/Nc2cc(C)nc3ccc(Br)cc23)cc1`?
CSC inhib: 107*; A1 inh: -1; Beta apoptosis: 100*; Mdm2-MdmX inh: 98*; aSyn UTR inh: 100*; Mdm2-MdmX conf: 25

What do the screens show for `CCOc1cc(S(=O)(=O)N2CC=C(c3ccc(F)cc3)CC2)c(OCC)cc1-n1cnnn1`?
CSC inhib: 47; A1 inh: 0; Beta apoptosis: 31; Mdm2-MdmX inh: 53*; aSyn UTR inh: 12; Mdm2-MdmX conf: 53*; FLuc counter: 82*

How did COc1cc(C=C(c2nc3ccccc3s2)c2nc3ccccc3s2)cc(OC)c1O do in these assays?
CSC inhib: 3; A1 inh: 0; Beta apoptosis: -2; Mdm2-MdmX inh: 12; aSyn UTR inh: -98

How did CCCc1c(O)nc(SC2CC(=O)N(c3ccc(C)c(Cl)c3)C2=O)[nH]c1=O (stereo not drawn) do in these assays?
CSC inhib: -5; A1 inh: 1; Beta apoptosis: -1; Mdm2-MdmX inh: 16; aSyn UTR inh: 12

How did COC(=O)N/N=C(\C)c1ccc(C)c([N+](=O)[O-])c1 do in these assays?
CSC inhib: 4; A1 inh: -6; Beta apoptosis: -4; Mdm2-MdmX inh: 9; aSyn UTR inh: -31

Results for COc1ccc2c(c1)C(C)=CC(C)(C)N2S(=O)(=O)c1ccc(NC(C)=O)cc1 ?
CSC inhib: 61; A1 inh: 1; Beta apoptosis: 22; Mdm2-MdmX inh: 63*; aSyn UTR inh: 71*; Mdm2-MdmX conf: 54*; FLuc counter: 89*

How did Brc1ccc(N=Nc2ccc3ccccc3n2)cc1 do in these assays?
CSC inhib: 31; A1 inh: -7; Mdm2-MdmX inh: 79*; aSyn UTR inh: 95*; Mdm2-MdmX conf: 72*; FLuc counter: 48*

What do the screens show for `Cc1ccc2cc3c(N)c(C(=O)N4CC(=O)Nc5ccccc54)sc3nc2c1`?
CSC inhib: -7; A1 inh: 0; Beta apoptosis: 39; Mdm2-MdmX inh: 64*; aSyn UTR inh: 82*; Mdm2-MdmX conf: 57*; FLuc counter: 83*

Results for CCn1c(=O)c(CCC(=O)N2CCOCC2)c(C)c2c(C)nn(-c3ccccc3)c21 ?
CSC inhib: -1; A1 inh: 2; Beta apoptosis: 7; Mdm2-MdmX inh: 62*; aSyn UTR inh: 33; Mdm2-MdmX conf: 33

What do the screens show for `CC(=O)c1cc(-c2ccc(F)cc2)n(CCC(=O)Nc2cccc(C)n2)c1C`?
CSC inhib: -7; A1 inh: 0; Beta apoptosis: 10; Mdm2-MdmX inh: 20; aSyn UTR inh: -21
